This passage reports AC50 and outcome results from PubChem BioAssay (EPA / NIEHS).

Structures are written as SMILES. The source made the active and inactive calls. Rule for the calls: active = hit-call score of the fitted dose curve at least 0.9, where 1 is the maximum; inactive = score below 0.9.

This assay can be described thus: STM_H9_CystineISnorm_perc: Stemina devTOX quickPredict H9 human embryonic stem cell (hESC)-based Assay for Cystine (CYSS) Metabolite Biomarker, Normalized (AID 2283713). An excerpt:
STM_H9_secretome utilizes undifferentiated H9 cells to measure relative changes in two metabolites, ornithine (ORN) and cystine (CYSS) in the secretome, targeting a critical drop in the ORN/CYSS ratio as a biomarker for developmental toxicity.STM_H9_CystineISnorm_perc is one of 10 components calculated in the STM_H9_secretome assay. It measures the integrated area of the endogenous cystine normalized to the spiked-in isotopically labeled standard and to the median value of the 0.1% DMSO neutral control treatment using UPLC-HRMS technology.Data from the assay component STM_H9_CystineISnorm_perc was analyzed at the assay endpoint STM_H9_CystineISnorm_perc in the positive analysis fitting direction relative to DMSO as the negative control and baseline of activity. Using a type of binding reporter, gain or loss-of-signal activity can be used to understand relative metabolite change.
H9 hESCs maintained in a pluripotent state were exposed to test compound for 72h with chemical replenishment with media replacement every 24h. Cell-conditioned media from the final 24-h treatment period was collected for analysis of the targeted biomarker, and cell viability of the corresponding cell layer was assessed. The chemical library was tested in blinded fashion. Each test plate included 1uM Methotrexate (MTX; Selleck Chemicals, Houston, Texas) as a positive reference, 5 nM MTX as a negative reference, 0.1% DMSO as the neutral (vehicle) control, and sample-level media blanks.H9 cell-conditioned media from the final 24-h treatment period was collected for analysis of the targeted biomarker and cell viability was measured from the corresponding cell layer. Cell viability was measured using the CellTiter-Fluor assay (Promega, Madison, Wisconsin) based on proteolytic cleavage of a substrate to fluorescent signal proportional to the number of living cells. The cell viability Relative Fluorescence Unit (RFU) was background corrected and normalized to mean RFU of the neutral control (0.1% DMSO). The collected H9-cell-conditioned media samples were processed for targeted biomarker analysis as described (Palmer et al., 2013). Briefly, spent media samples were deproteinized (40% acetonitrile) and processed for UPLC-HRMS. Data acquisition was performed using 4 separate UPLC-HRMS systems, consisting of an Agilent 1290 Infinity LC system (Agilent Technologies) interfaced with an Agilent high-resolution mass spectrometer (models G6520A, G6520B, G6530A, and G6224A). A Waters Acquity UPLC BEH Amide column (2.1mm x 50mm, 1.7lm particle size; Waters, Milford, Massachusetts) maintained at 40C was applied for separation of metabolites using a 6.5min solvent gradient with 0.1% formic acid in water and 0.1% formic acid in acetonitrile (1.0ml/min flow rate). Data were acquired using MassHunter Acquisition software (version B 04.00, Agilent Technologies). The extracted ion chromatogram (EIC) areas for ORN, CYSS, and their respective spike-in C13-standards were determined using the Agilent MassHunter Quantitative Analysis software, version B.05.00 or newer (Agilent Technologies), and data were normalized as described in Palmer et al. (2017).
A word on the AC50: it is the midpoint of the concentration-response curve, whichever way the signal moves. Regarding `CCCCC(O)(Cn1cncn1)c1ccc(Cl)cc1Cl` (stereo not given), the half-maximal activity concentration (AC50) is 78.9 µM (active). Still for that read-out and setting: as for `CCOP(=S)(OCC)Oc1nc(Cl)n(C(C)C)n1`, the figure is 50.5 µM (active). Turning to `O=C1C2CC=CCC2C(=O)N1SC(Cl)(Cl)Cl` (stereo not given), the result was inactive. `CCCN(CC)CC1COC2(CCC(C(C)(C)C)CC2)O1` (stereo not given): the concentration at half-maximal activity (AC50) is 1.03 µM (active). Take `COc1ccc(-c2ccccc2)cc1NNC(=O)OC(C)C`: the concentration at half-maximal activity (AC50) was 30.5 µM (active). Regarding `CC(C)C1(C)N=C(c2ncccc2C(=O)O)NC1=O` (stereo not given), the result was inactive.

As to `COCc1cnc(C2=NC(C)(C(C)C)C(=O)N2)c(C(=O)O)c1` (stereo not given), the result was inactive. Consider `CC1(C)CON(Cc2ccccc2Cl)C1=O`, for which the AC50 was 72.5 µM (active). On to `CCC(C)n1c(=O)[nH]c(C)c(Br)c1=O` (stereo not given), for which the outcome was inactive. `CCOc1nc(F)cc2nc(S(=O)(=O)Nc3c(Cl)cccc3Cl)nn12`: the concentration at half-maximal activity (AC50) is 0.0249 µM (active). On to `CCN(CC)C(=O)C(C)Oc1cccc2ccccc12` (stereo not given), for which the AC50 was 5.52 µM (active). Take `CCCCC(C#N)(Cn1cncn1)c1ccc(Cl)cc1` (stereo not given): the outcome was inactive. As to `CS(=O)(=O)c1cc(C(F)(F)F)ccc1C(=O)c1cnoc1C1CC1`, the outcome was inactive. Turning to `CC1(C)CCC(=Cc2ccc(Cl)cc2)C1(O)Cn1cncn1` (stereo not given), the concentration at half-maximal activity (AC50) is 28.9 µM (active).

`CS(=O)(=O)c1ccc(C(=O)C2C(=O)CCCC2=O)c([N+](=O)[O-])c1`: the outcome was inactive. Regarding `Cc1cc(C)nc(Nc2ccccc2)n1`, the concentration at half-maximal activity (AC50) is 7.74 µM (active). As to `CC1(C)C(C=C(Cl)Cl)C1C(=O)OC(C#N)c1cccc(Oc2ccccc2)c1` (stereo not given), the outcome was inactive. In the case of `CC(C)(C)C(=O)C(Oc1ccc(Cl)cc1)n1cncn1` (stereo not given), the AC50 was 34.3 µM (active). For the compound `CCNP(=S)(OC)O/C(C)=C/C(=O)OC(C)C` (stereo not given), the AC50 is 75.5 µM (active). On to `N#Cc1c[nH]cc1-c1cccc2c1OC(F)(F)O2`, for which the AC50 is 29.4 µM (active). On to `CCOc1nc(C(Cl)(Cl)Cl)ns1`, for which the result was inactive. In the case of `COc1cc(OC)nc(NC(=O)NS(=O)(=O)c2ncccc2OCC(F)(F)F)n1`, the result was inactive. In the case of `CCNC(=O)NC(=O)C(C#N)=NOC`, the result was inactive. Turning to `N#CN=C1SCCN1Cc1ccc(Cl)nc1`, the result was inactive. Turning to `CNC(=O)Oc1cccc2ccccc12`, the AC50 is 2.87 µM (active). `O=C(Nc1ccccc1-c1ccc(Cl)cc1)c1cccnc1Cl`: the result was inactive. `CC(C)Nc1nc(Cl)nc(NC(C)C)n1`: the concentration at half-maximal activity (AC50) is 5.93 µM (active). As to `Clc1cccc(C(Cl)(Cl)Cl)n1`, the result was inactive. For `CO/N=C(/C1=NOCCO1)c1ccccc1Oc1ncnc(Oc2ccccc2Cl)c1F`, the concentration at half-maximal activity (AC50) was 9.72 µM (active).

With `Cn1c(-c2ccccc2)cc(-c2ccccc2)[n+]1C`, the AC50 is 10.9 µM (active).
